The list is not random: actives were taken first. Their share in the collection is about 12%.
HP1b binding inh = HTS for Inhibitors of HP1-beta Chromodomain Interactions with Methylated Histone Tails; Potency, µM (top dose mostly 114 µM), hits mostly inhibitors; AlphaScreen HP1-beta / biotin-H3K9me3 peptide binding; 0.56% of 390,000 active; AID 540317, 2011; also: nearly all actives have a fitted effect of over 70% in size
Target sequence (P83916 whole entry, looked up): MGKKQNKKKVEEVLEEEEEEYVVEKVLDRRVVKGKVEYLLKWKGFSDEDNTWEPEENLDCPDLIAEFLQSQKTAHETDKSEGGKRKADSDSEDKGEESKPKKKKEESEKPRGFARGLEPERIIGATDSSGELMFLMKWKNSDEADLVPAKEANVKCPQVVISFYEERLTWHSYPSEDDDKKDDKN
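AlphaScreen: HP1-beta (50 nM) preformed 30 min with biotin-H3(1-18)K9me3 peptide (50 nM) in PBS pH 7.4, 0.01% Tween-20. Compound added for 30 min at RT, then streptavidin donor/nickel chelate acceptor beads (10 ug/mL) for 30 min.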
L3MBTL1 inh = qHTS Assay for the Inhibitors of L3MBTL1; Lethal(3)malignant brain tumor-like protein 1 (Homo sapiens), Q9Y468; AlphaScreen L3MBTL1–H3K9me1 peptide binding; Potency, µM (top dose mostly 57.1 µM), usual class: inhibitors; 0.66% of 230,000 active; AID 485360, 2010; also: nearly all actives have a fitted effect of over 60% in size
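AlphaScreen proximity signal between nickel-chelate acceptor and streptavidin donor beads (final 10 ug/mL) reports binding of 50 nM L3MBTL1 to 75 nM biotin-H3 K9me1 peptide; complex incubated with compounds 30 min at room temperature; cefsulodin titration as control.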
JMJD2A Tudor = qHTS Assay for Inhibitors of JMJD2A-Tudor Domain | 4.4% of 390,000 active | Potency, µM (series often up to 114 µM), actives largely listed as inhibitors | AlphaScreen JMJD2A-Tudor / H3K4me3 peptide binding; also: nearly all actives have a fitted effect of over 50% in size
G9a inh = qHTS Assay for Inhibitors of Histone Lysine Methyltransferase G9a | 8.8% of 350,000 active | G9a H3K9 monomethylation, AlphaScreen, 2 h | Potency, µM (doses to about 102 µM), actives largely listed as inhibitors | Histone-lysine N-methyltransferase EHMT2 (Homo sapiens), Q96KQ7; also: nearly all actives have a fitted effect of over 75% in size
Target sequence (Q96KQ7 913-1193 limits assumed): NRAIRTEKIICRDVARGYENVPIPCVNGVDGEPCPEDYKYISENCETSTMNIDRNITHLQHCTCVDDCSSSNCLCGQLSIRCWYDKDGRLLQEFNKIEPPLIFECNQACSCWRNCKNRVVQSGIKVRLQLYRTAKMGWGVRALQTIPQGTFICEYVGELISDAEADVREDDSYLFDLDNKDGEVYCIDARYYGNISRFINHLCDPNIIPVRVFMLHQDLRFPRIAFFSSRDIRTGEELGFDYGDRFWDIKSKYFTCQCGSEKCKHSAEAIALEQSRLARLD
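AlphaScreen read-out: biotin-H3K9 peptide (500 nM) methylation by 20 nM enzyme with 20 uM SAM, 2 h at room temperature after 15 min compound preincubation; anti-monomethyl H3K9 antibody plus donor/acceptor beads, 10 min dark.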
Sfp inh = qHTS Assay for Inhibitors of Bacillus subtilis Sfp phosphopantetheinyl transferase (PPTase). Potency, µM, usual class: inhibitors. Biochemical Sfp PPTase activity, qHTS. AID 1490, 2009. 4'-phosphopantetheinyl transferase ffp (Bacillus subtilis), Q9F4F7. 3.5% of 310,000 active;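 also: the enzyme is Sfp with the accession as filed and its product quenches rhodamine fluorescence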
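Buffer: 50 mM Hepes-Na pH 7.6, 10 mM MgCl2, 0.01% Nonidet P-40, 0.01% BSA. Enzyme 15 nM, pre-exposed to compound 15 min; substrates then added and fluorescence change tracked over 30 min.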
BAZ2B block = qHTS Assay for Inhibitors of BAZ2B. AID 504333, 2011. Potency, µM (series often up to 114 µM), most hits filed as inhibitors. 4.4% of 360,000 active. AlphaScreen BAZ2B-H3K14Ac peptide displacement; also: nearly all actives have a fitted effect of over 60% in size
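AlphaScreen luminescence quantifies BAZ2B engagement of H3K14Ac peptide; the protein and biotinylated peptide are both at 50 nM final, buffer PBS pH 7.4 with 0.01% Tween-20, all steps at room temperature.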
Numbers stand for hits; n = inactive; u = inconclusive; x = not tested or not shown; [ ] = another dose, or the depositor's remark. Calls follow the shape of the dose curve; as a rule, active = well fitted curve in the direction sought with a large enough effect; inconclusive = small, poorly fitted or top-dose-only effect, or another doubt; inactive = no such curve, though single readings can be large; an effect the other way counts as inactive or inconclusive.

SMILES	HP1b binding inh	L3MBTL1 inh	JMJD2A Tudor	G9a inh	Sfp inh	BAZ2B block
COc1ccc(CN2CCNC(=O)C2CC(=O)O)c(OC)c1 (stereo unspecified)	n	n	n	14µM	n	n
CCCCOCC(O)CCc1n[nH]c(=S)n1-c1ccccc1 (stereo unspecified)	n	n	u	x	u	n
CN(Cc1ccco1)C(=O)c1c[nH]c2ccc(S(=O)(=O)Nc3ccc4c(c3)OCCO4)cc2c1=O	n	n	n	89.1µM	n	u
Nc1c(S(=O)(=O)c2ccccc2)cnc2c(-c3ccc(F)cc3)cnn12	n	n	n	n	n	n
COc1ccccc1-n1cnc2cc(NS(=O)(=O)c3ccc(Br)cc3)ccc21	n	x	n	n	n	n
O=C(O)c1ccc(N2C(=O)/C(=C/c3ccc(-c4ccc([N+](=O)[O-])cc4)o3)C=C2c2ccccc2)cc1	14.1µM	n	7.94µM	5.62µM	50.1µM	11.2µM
NC(=S)NN=CCn1cc([N+](=O)[O-])c(=O)[nH]c1=O	n	x	n	x	x	x
C/C=C(\C)C(=O)N[C@@H](C)CN1C2=NC[C@H](C(C)C)N2C[C@H]1Cc1ccc(OC)cc1	n	x	n	u	40µM	u
COC(=O)C1[C@@H](OC)C(OC(=O)COc2ccc(OC)cc2)C[C@@H]2CN3CCc4c([nH]c5cc(OC)ccc45)[C@H]3C[C@H]12 (stereo partly specified)	x	x	x	n[12.7 µM]	n	x
CCOC(=O)C1=C(O)/C(=C\c2ccc(CNS(=O)(=O)c3ccc(Br)cc3)o2)N=C1C	n	n	56.2µM	u	u	n
CCN1/C(=C/c2ccc3cccc(C)c3[n+]2CC)Sc2ccccc21	n	n	n	50µM	8.9µM	50µM
CCC(C)Oc1nc2c(c(=O)n(C)c(=O)n2C)n1C (stereo unspecified)	n	n	n	n	n	n
CN(C)c1ccc(/C=C/c2nc3ccccc3c(=O)[nH]2)cc1	n	x	n	n	n	n
CCN(Cc1ccccc1)C(=O)Cn1c(=O)n(-c2ccc(Cl)cc2)c(=O)c2c(C)c(C(=O)N(C)C)sc21	n	x	12.6µM	n	x	n
CCN(CC)CCCC1(CN)OCCc2ccccc21 (stereo unspecified)	n	n	n	25µM	n	n
Cc1cc(C)c2c(-n3cccc3)c(C(=O)NNS(=O)(=O)c3ccc(Cl)cc3)sc2n1	n	n	u	u	n	n
S=C(NC1CC1)NC1CCCc2ccccc21 (stereo unspecified)	n	x	u	n	n	56µM
CC(C)(C)Nc1nc(C#N)nc(Nc2ccccc2)n1	x	x	n	x	x	x
O=C(O)Cn1c2c(c3ccccc31)CSc1ccc(Cl)cc1-2	n	x	u	u	20µM	u
COc1ccc(-c2ccc(=O)n(Cc3ccccc3)n2)cc1	n	n	n	x	n	n
O=C1Nc2c(c(=O)[nH]c(=O)n2-c2ccc(F)cc2)C1(NS(=O)(=O)c1ccc(Cl)cc1)C(F)(F)F (stereo unspecified)	n	x	n	n	x	n
c1ccc(C2CCC(N3CCN(c4ccccc4)CC3)CC2)cc1 (stereo unspecified)	n	n	u	56µM	n	u
CCc1ccc(OCC(=O)NC(=S)Nc2cccc(CO)c2)c(Br)c1	n	x	n	n[12.7 µM]	25µM	n
O=[N+]([O-])c1ccc(O)c(N=Cc2sc3ccccc3c2O)c1	n	n	44.7µM	44.7µM	n	14.1µM
CN1Cc2sccc2C(c2ccc(O)c(O)c2)C1 (stereo unspecified)	x	x	x	8.44µM	x	x
SMILES	HP1b binding inh	L3MBTL1 inh	JMJD2A Tudor	G9a inh	Sfp inh	BAZ2B block
CC(/C=N/n1c(-c2ccc(Cl)cc2)n[nH]c1=S)=C\c1ccco1	n	n	u	10µM	n	n
CC[C@@]1([C@@H]2O[C@@H]([C@H]3O[C@@](O)(CO)[C@H](C)C[C@@H]3C)C[C@@H]2C)CC[C@@H]([C@]2(C)CCC3(C[C@H](O)[C@@H](C)[C@@H]([C@@H](C)[C@@H](OC)[C@H](C)C(=O)O)O3)O2)O1 (stereo partly specified)	x	x	x	x	n	x
Cc1cc2c(s1)c1cnn(Cc3ccc(F)cc3Cl)c(=O)c1n2C	x	x	n	x	x	x
CN(Cc1ccccc1)C(=C(Cl)Cl)/C(=C1/NCCN1C)[N+](=O)[O-]	n	n	n	50µM	n	n
CCCc1cc(C(=O)Cc2ccc(F)cc2)c(O)cc1O	n	n	n[11.4 µM]	n[12.7 µM]	n	n
O=C(COc1ccc(Cl)cc1)Nc1cccc(-c2ccc(N3CCOCC3)nn2)c1	n	n	n	n	x	n
Cc1cc(N2CCOCC2)nc2ccc(NC(=S)NCCC(C)C)cc12	n	x	n	n	n	n
c1ccc(CN(Cc2ccco2)C(c2ccncc2)c2nnnn2C2CCCC2)cc1 (stereo unspecified)	n	u	u	20µM	n	u
Cc1ccc(-c2n[nH]c(=S)n2/N=C/c2ccc(C)o2)cc1	n	n	25µM	0.89µM	71µM	u
COc1cccc(CNCC(=O)NC(=O)NC2CCCC2)c1	u	n	22.4µM	x	x	x
O=C(O)c1cccc(Nc2ncnc3sccc23)c1	n	n	n	40µM	n	n
COc1ccc(-c2csc(/C(C#N)=C\c3ccc(OC)c([N+](=O)[O-])c3)n2)cc1	n	n	n	n	n	n
COc1ccc(N2CCN(CCCNC(=O)CCC(=O)N3CCOc4ccc(Cl)cc43)CC2)cc1	n	x	u	x	n	32µM
COc1cccc2c(N/N=C/c3ccc(O)c(O)c3)cc(C)nc12	n	n	u	35µM	n	u
CN(CC(=O)Nc1ccc(F)c(F)c1)S(=O)(=O)c1cccc2cccnc12	n	x	n	n	n	n
COc1ccccc1NS(=O)(=O)c1cc(NC(=O)Nc2ccccc2)ccc1N1CCCCC1	u	n	n	10µM	u	n
O=C(O)CC12CC3CC(C1)CC(n1ncc(NCC4CCCO4)c(Cl)c1=O)(C3)C2 (stereo unspecified)	n	n	n	56.2µM	n	n
O=c1c2ccccc2sn1-c1ccc(S(=O)(=O)N2CCCC2)cc1	1.41µM	n	11.2µM	x	3.16µM	7.08µM
